# Hits are enriched below; roughly 4.3% of the tested compounds scored in any of these assays.
# ADAM10 inh: human ADAM10 inhibitors, primary screen, biochemical, QFRET, HTS | 370,000 tested, 0.62% active | Disintegrin and metalloproteinase domain-containing protein 10 (Homo sapiens), O14672 | recombinant ADAM10, EDANS/DABCYL FRET peptide cleavage, 3 h | inhibition, % at 7 µM;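 active = inhibition above a per-campaign cutoff equal to the mean of compounds falling between control-based bounds plus 3 SD, cut at about 20% in these data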;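 note: 0% = DMSO wells while the 100% control is not disclosed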
# HGIII-sPLA2 inh: human group III sPLA2 inhibitors, primary screen, biochemical, QFRET, BODIPY PC-A2 liposome substrate; Group 3 secretory phospholipase A2 (Homo sapiens), Q9NZ20; QFRET BODIPY PC-A2 liposome hydrolysis, fluorescence; inhibition, % at 12.2 µM; 370,000 tested, 0.56% active;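 active = inhibition above mean plus 3 SD of compounds lying within the high and low control bounds, cut at about 19% in these data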;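 note: 0% = median of test compound wells and 100% = no enzyme DMSO wells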
# FAS TE block: FAS thioesterase domain inhibitors, primary screen, biochemical, fluorescence intensity, uHTS | recombinant FAS-TE, OMFH fluorogenic substrate, fluorescence endpoint | 360,000 tested, 0.67% active | inhibition, % at 15 µM | AID 602261, 2012 | Fatty acid synthase (Homo sapiens), P49327;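 active = compounds whose normalised, plate-corrected inhibition of enzyme fluorescence in the single-dose primary screen is 50% or more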;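 note: 0% = DMSO with enzyme and 100% = substrate without enzyme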
# GRIN3A LBD mod: binders of NR3A ligand-binding domain, primary screen, biophysical, differential scanning fluorimetry, uHTS. AID 1259313, 2017. Tm shift relative to glycine control, % at 25 µM. NR3A LBD differential scanning fluorimetry, Tm shift; 0% = protein alone, 100% = glycine-bound protein. 340,000 tested, 2.5% active;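 active = melting temperature shift of at least 10% of the positive control shift, at one fixed dose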
# ADAM17 inh: ADAM17 inhibitors, primary screen, biochemical, QFRET; Disintegrin and metalloproteinase domain-containing protein 17 (Homo sapiens), P78536; recombinant ADAM17, EDANS/DABCYL FRET peptide cleavage; inhibition, % at 6.95 µM; 370,000 tested, 0.83% active; AID 720648, 2013;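 active = inhibition above the mean of compounds lying between control limits plus 3 SD, set per campaign, cut at about 8.5% in these data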;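 note: 0% = DMSO-only wells as the low control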
# Target sequence (P78536 215-824 limits assumed): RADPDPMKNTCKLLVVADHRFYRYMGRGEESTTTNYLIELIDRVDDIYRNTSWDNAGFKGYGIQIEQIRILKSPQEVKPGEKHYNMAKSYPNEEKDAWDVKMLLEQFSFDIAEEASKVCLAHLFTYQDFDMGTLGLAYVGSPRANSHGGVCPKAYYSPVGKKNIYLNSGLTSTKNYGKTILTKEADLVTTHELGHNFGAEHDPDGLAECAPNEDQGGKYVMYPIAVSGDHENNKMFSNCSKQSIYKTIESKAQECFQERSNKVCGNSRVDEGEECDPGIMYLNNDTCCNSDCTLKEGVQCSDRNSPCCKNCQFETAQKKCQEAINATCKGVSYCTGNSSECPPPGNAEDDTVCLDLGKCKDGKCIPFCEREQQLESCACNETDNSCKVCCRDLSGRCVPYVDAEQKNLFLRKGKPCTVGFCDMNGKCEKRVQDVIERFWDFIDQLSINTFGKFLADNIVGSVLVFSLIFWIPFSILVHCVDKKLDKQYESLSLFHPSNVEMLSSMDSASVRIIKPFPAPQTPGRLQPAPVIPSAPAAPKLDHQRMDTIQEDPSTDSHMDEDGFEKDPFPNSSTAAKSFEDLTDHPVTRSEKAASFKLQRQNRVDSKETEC
# Active calls of the source: *; nt = no result shown.
SMILES,ADAM10 inh,HGIII-sPLA2 inh,FAS TE block,GRIN3A LBD mod,ADAM17 inh
C=CCOc1ccc(/C=C/C(=O)OCC(=O)N2CCN(S(=O)(=O)c3ccc(C)cc3C)CC2)cc1,-7.0,3.3,2.3,18.8*,-5.2
Cn1c(SCC(=O)Nc2cccc(F)c2)nnc1-c1cc2ccccc2o1,-2.8,-1.3,-4.5,11.0*,-0.2
COC(=O)C1CN(Cc2ccc(OC)cc2)CCS(=O)(=O)N1Cc1cn(Cc2ccccc2)nn1 (configuration not stated),-3.6,-2.5,nt,nt,-2.4
O=[N+]([O-])c1ccc(Nc2ccc(Cl)cc2)nc1,3.7,-2.6,27.8,11.3*,5.6
C#CCN1CC(N(C)CCOC(=O)c2cccs2)CS1(=O)=O (configuration not stated),-1.0,7.7,nt,nt,2.3
CC(=O)OCCN(C)c1cc(SC(C)C)c2nonc2c1[N+](=O)[O-],3.6,3.8,14.2,2.1,-1.2
Cc1c(NS(=O)(=O)c2cc3c(cc2Br)CCN3C(=O)C2CC2)c(=O)n(-c2ccccc2)n1C,-2.7,-3.8,nt,nt,-0.2
COC(=O)c1cn[nH]c1NC(=S)Nc1ccc(C)cc1Cl,10.0,-6.7,-161.1,30.2*,2.9
Fc1ccccc1NC(=S)Nc1ccc(Br)cc1,4.2,14.5,4.8,25.2*,-4.8
CCOC(=O)c1ccc(NC(=O)CSc2nnc(NC(=O)c3ccc(S(=O)(=O)N4CCOCC4)cc3)s2)cc1,-8.7,12.0,-7.2,37.4*,-4.0
O=C(CSc1ncnc2sc3c(c12)CCCC3)Nc1ccc(Oc2ccccc2)cc1,0.3,4.6,nt,nt,0.8
Nc1[nH]n(-c2ccccc2)c(=O)c1N=Nc1ccc2ncsc2c1,6.3,7.9,16.6,13.8*,-2.1
Cc1cccc(Cn2cc(CN3CC(N(C)CCCOC(=O)c4cc5ccccc5o4)CS3(=O)=O)nn2)c1 (configuration not stated),8.2,-14.9,nt,nt,2.1
COC(=O)C1CN(Cc2cn(Cc3ccc(Cl)cc3)nn2)CCS(=O)(=O)N1Cc1ccccc1 (configuration not stated),-2.8,-1.9,nt,nt,-1.9
CCOc1ccccc1NC(=S)NC1CC2CCC1C2 (configuration not stated),nt,nt,0.9,-6.6,nt
COc1ccc(C=NNC(=S)Nc2ccc(F)cc2)cc1OC,1.5,22.6*,3.7,-0.8,-0.2
CCCN(CCC)Cc1c(C(=O)N/N=C/c2ccco2)nnn1-c1nonc1N,7.5,-6.5,-3.1,-2.2,1.6
CCC(Sc1ccccn1)C(=O)Nc1cccc([N+](=O)[O-])c1 (configuration not stated),-2.1,-6.5,17.6,16.8*,-1.1
O=[N+]([O-])c1ccc(OC[C@@H](O)CN2CCC(C(O)(c3ccccc3)c3ccccc3)CC2)c(Cl)c1,7.2,-8.4,nt,nt,7.0
COC(=O)[C@@]1(Sc2ccc(C)cc2)CC(=O)N(c2ccccc2)[C@@H]1c1ccccc1,10.0,-6.3,23.0,nt,2.7
CCOc1ccc(-n2c(SCC(=O)Nc3ccc(S(=O)(=O)Nc4cc(C)nc(C)n4)cc3)nnc2-c2ccc(C)cc2)cc1,4.3,-63.4,nt,nt,3.3
COc1ccc(/C=C2\SC(=S)NC2=O)cc1OS(=O)(=O)c1ccc(NC(C)=O)cc1,5.2,-35.0,11.9,18.1*,-1.1
CCN(CC)S(=O)(=O)c1ccc2c(c1)nc(CCC(=O)Nc1ccc3c(c1)OCO3)n2C,-2.8,-1.4,-2.0,-2.6,-0.9
COC(=O)CCC/C=C1/SCC(NC(=O)c2ccccc2)C1O (configuration not stated),-7.7,6.0,-9.4,-10.7,1.1
Cc1ccc(S(=O)(=O)N(C)C)cc1NC(=O)C1CCCC1,-4.3,-2.5,-13.5,-10.6,-1.4
SMILES,ADAM10 inh,HGIII-sPLA2 inh,FAS TE block,GRIN3A LBD mod,ADAM17 inh
COC(=O)C1=C[C@@H]([C@@H](C)[C@H](OC)c2ccccc2Br)[C@@H]2OCCC[C@H]12,-2.2,2.3,nt,nt,-0.9
O=C(Cc1ccccc1)Nc1nc(-c2cccc([N+](=O)[O-])c2)cs1,-8.8,6.4,22.5,-2.9,-0.8
COc1ccc(NC(=O)c2ccc3ccccc3c2)cc1,12.4,6.1,-6.2,0.1,-0.1
O=C(CSc1nnc(SCc2ccc(Cl)cc2)s1)N/N=C/c1c[nH]c2ccccc12,1.7,-1.1,3.8,23.8*,1.9
O=C(N/N=C/c1ccc(O)cc1O)c1ccc(NC(=O)C2CCCCC2)cc1,-20.9,-12.7,-5.0,23.4*,-0.3
O=C(/C=C(\Nc1ccc(F)cc1)c1ccccc1)c1ccccc1,-7.4,1.2,nt,nt,-4.0
CCOC(=O)c1c(-c2ccccc2)csc1NC(=O)/C(C#N)=C/c1ccc(O)c(OC)c1,4.5,10.9,3.1,26.5*,-0.7
COC(=O)CSc1nc(C2CC2)cc(C(F)(F)F)c1C#N,-13.5,0.1,24.5,18.0*,-2.5
COc1ccccc1Nc1nc(C)cs1,-1.4,-4.3,-4.4,0.0,-1.4
C=CCc1cc(Cl)ccc1OC(=O)Nc1cccc(Cl)c1,-3.8,16.6,6.9,10.8*,-3.6
CCOc1ccc(OCC)c(NC(=O)CN2CCN(c3cccc(C)c3C)CC2)c1,-2.3,2.5,32.7,10.6*,-2.8
COC(=O)Nc1ccc2c(c1)Nc1ccccc1CC2,-2.2,8.3,11.9,-6.0,3.9
O=C(c1cc2ccccc2cc1O)N1CCN(c2cccc(Cl)c2)CC1,9.8,-62.5,16.4,3.8,1.0
C=CCN1[C@H](CO)[C@H](c2ccccc2)[C@@H]1C#N,-7.6,6.0,nt,nt,-4.1
CN(C)[C@@H]1CCN(c2cccc3c2S(=O)(=O)N2CC[C@@H](C2)O3)C1,-7.5,6.2,nt,nt,-4.4
O=C(Nc1ccc(F)cc1)Nc1csc2ccccc12,11.8,-10.2,7.2,34.1*,3.8
O=C(Nc1ccc(/C=C/c2nc3ccccc3o2)cc1)c1cccc(C(F)(F)F)c1,-22.1,5.7,13.8,16.8*,4.1
COc1ccc(Cn2ccc3ccc(-c4ccc5ccn(C(=O)c6cccc(OC)c6)c5c4)cc32)cc1,-30.5,-9.3,nt,nt,-4.1
C/C(=N\Nc1cccc([N+](=O)[O-])c1)c1cc2ccccc2o1,-4.5,0.2,19.5,29.3*,-6.7
O=C(Nc1nc(-c2cc(Cl)sc2Cl)cs1)c1cccs1,0.6,-0.9,25.8,13.7*,-4.9

# Screening data as filed in PubChem.
